Consider 92 compounds from PubChem BioAssay AID463173 (ICCB-Longwood Screening Facility, Harvard Medical School, 2010).

The whole screen tested about 52,000 compounds, of which about 4,300 (8.3%) were called active. Cut-off read from the data, not from the text of the source: active = survival mostly below about 52% (no sharp cut-off); inactive = mostly above about 56%. The full list was thinned out, with actives kept by preference.

This test relates to DeltatarO mutant. Kind of test: growth inhibition of S. aureus wild type versus tarO mutant, primary screen, teichoic acid synthesis inhibitors, RN4220, OD600 (AID 463173). As to conditions: OD600, 18 h, stronger effect = lower value, screened at 18.75 µg/mL (by protocol).
With `CCOc1ccc(-c2nonc2NC(=O)c2oc3ccc(Cl)cc3c2C)cc1`, the survival is 64% (inactive).

With `CCOC(=O)c1sc2ccccc2c1S(=O)(=O)Nc1ccc(N(C)C)cc1`, the survival was 126% (inactive).

With `COc1ccc(OC)c(C(=O)CN2C(=O)N(c3ccc(C)cc3)S(=O)(=O)c3ccccc32)c1`, the survival is 89% (inactive).

For `CC(=O)c1cccc(NC(=O)c2nc3ccccc3nc2N2CCCCC2)c1`, the survival is 71% (inactive).

Turning to `CCOC(=O)Cn1nnnc1CN(Cc1cc2c(C)ccc(C)c2[nH]c1=O)C1CCCCC1`, the survival is 88% (inactive).

For `Cc1ccc(NC(=O)Cn2c(=O)oc3cc(S(=O)(=O)N4CCCCCC4)ccc32)cc1Cl`, the survival is 93% (inactive).

On to `COc1ccc(N=C2SC(C(=O)Nc3ccccc3)CC(=O)N2C)cc1` (configuration not stated), for which the survival was 91% (inactive).

For the compound `CCCCN(CCCC)S(=O)(=O)c1ccc2oc(C(=O)NCc3ccccc3)c(C)c2c1`, the survival was 99% (inactive).

For `Cn1c(=O)[nH]c(=O)c2c1nc(CN1CCN(c3ccccc3F)CC1)n2Cc1ccc(F)cc1`, the survival is 122% (inactive).

`Cc1ccc(S(=O)(=O)c2cnc(SCC(=O)Nc3cc(C)cc(C)c3)nc2N)cc1`: the survival was 102% (inactive).

Regarding `CCOC(=O)c1ccc2c(c1)[C@@H]1C=CC[C@@H]1[C@H](c1cccc(OC)c1OC)N2`, the survival is -10% (active).

For the compound `CCOC(=O)c1cccc(Nc2ccc3cc(S(=O)(=O)N4CCCCC4)ccc3n2)c1`, the survival is -1% (active).

As to `CCCCNC(=O)c1cnc2c(-c3ccc(OCC)c(OCC)c3)c(C)nn2c1-c1ccccc1`, the survival was 73% (inactive).

For `COc1ccc(OC)c(NC(=O)Cc2coc3ccc(C(C)C)cc23)c1`, the survival is 73% (inactive).

For the compound `Cc1ccc(O)c(CNc2cccc3cccnc23)c1`, the survival was 79% (inactive).

As to `COc1cccc(C(=O)Nc2cccc(OCc3cc(=O)n4c5c(sc4n3)CCCC5)c2)c1`, the survival is 51% (active).

For the compound `CCOc1ccc(CCNC(=O)c2cc3c(-c4ccccc4F)nn(C)c3s2)cc1OCC`, the survival was 67% (inactive).

For the compound `Nc1ncc(S(=O)(=O)NCc2ccccc2)cn1`, the survival was 70% (inactive).

`COc1cccc(NC(=O)N(Cc2cn(C)c3ccccc23)C2CCCCCC2)c1`: the survival is -13% (active).

For `COCCN(CCOC)c1ncnc2c1c(-c1ccccc1)cn2-c1ccc(C)c(Cl)c1`, the survival was 67% (inactive).

Take `CC(=O)c1cccc(NC(=O)Cn2ccn3nc(-c4ccccc4)cc3c2=O)c1`: the survival is 83% (inactive).

With `COc1ccccc1CNC(=O)c1ccc2c(c1)nc(C)n2-c1cccc(C)c1`, the survival was 74% (inactive).

In the case of `O=C(O)C1CCCCC1C(=O)Nc1cccc(C(=O)N2CCCCC2)c1` (configuration not stated), the survival was 101% (inactive).

For the compound `COCCNc1c(-c2ccccc2)nc2cc(C)ccn12`, the survival is 69% (inactive).

For the compound `COC(=O)c1cc(S(=O)(=O)N2CCN(c3ccc(OC)cc3)CC2)c[nH]1`, the survival was 73% (inactive).

With `Cc1ccc(S(=O)(=O)N(CC(O)Cn2c3ccccc3c3ccccc32)c2cccc(C(N)=O)c2)cc1` (configuration not stated), the survival was 38% (active).

`Cc1nc2ccccn2c(=O)c1NC(=O)c1cccc(F)c1`: the survival was 71% (inactive).

`CCOC(=O)c1ccccc1NC(=O)CCc1nc(-c2ccc(C)cc2)no1`: the survival was 58% (inactive).

Turning to `COc1ccc(N(C)C(=O)Cn2cc(S(=O)(=O)N3CCN(c4ccccc4F)CC3)c3ccccc3c2=O)c(OC)c1`, the survival was 97% (inactive).

Turning to `CCc1ccccc1NC(=O)NC(CC)Cn1nnc2ccccc2c1=O` (configuration not stated), the survival is 61% (inactive).

Consider `CC(C)(C)C1CCc2onc(C(=O)Nc3sc4c(c3C#N)CCCC4)c2C1` (configuration not stated), for which the survival is 105% (inactive).

On to `O=C(Cn1ccc2cc(S(=O)(=O)N3CCCCC3)ccc21)NCCc1ccccc1Cl`, for which the survival is -4% (active).

Consider `O=C(O)c1ccc(NCc2nc3ccccc3n2CCOc2ccccc2Cl)cc1`, for which the survival is 59% (inactive).

With `COc1ccc(C2C=C(c3ccccc3)Nc3nc(NS(=O)(=O)c4ccccc4)nn32)cc1` (configuration not stated), the survival was 25% (active).

With `Cc1ccc(-c2cc3c(n2-c2ccccc2F)CC(C)(C)CC3=O)cc1`, the survival was 101% (inactive).

As for `CCc1ccccc1NC(=O)[C@@H](c1ccccc1)N1Cc2ccccc2C1=O`, the survival is 4% (active).

For the compound `Fc1ccc(Nc2ncnc3c2nc2n3CCCC2)cc1`, the survival is 74% (inactive).

In the case of `CCOC(=O)c1c(C)oc2ncnc(Nc3cccc(C(F)(F)F)c3)c12`, the survival was 105% (inactive).

For the compound `COc1cccc(NC2=CC(c3ccc(C(C)C)cc3)N(c3cccc(OC)c3)C2=O)c1` (configuration not stated), the survival is 73% (inactive).

As to `COc1ccc(Cl)cc1C(=O)NCc1nc(-c2cccc(C)c2)no1`, the survival is 48% (inactive).

Regarding `Cn1nnnc1SCCCNCc1ccc(-c2ccc(F)c(Cl)c2)o1`, the survival is 82% (inactive).

Take `Cc1ccc(C(=O)OCc2cc(=O)n3nc(-c4cccs4)sc3n2)cc1`: the survival is 95% (inactive).

Consider `O=C(CS(=O)(=O)c1nc(-c2ccc(Cl)cc2)cn1-c1ccccc1)Nc1cccc(Cl)c1`, for which the survival was 68% (inactive).

As to `Cc1ccc(Nc2c(-c3cccc(Cl)c3)nc3cccc(C)n23)cc1`, the survival is 49% (inactive).

`COc1ccc(NC(=O)CSc2n[nH]c(-c3ccccc3)n2)cc1Cl`: the survival was 88% (inactive).

Take `CCCCOc1ccc(-c2nnn(C(C)(C)C(=O)O)n2)cc1`: the survival was 99% (inactive).

On to `Cc1ccccc1C(=O)n1nc(-c2ccco2)nc1NCc1ccc(Cl)cc1`, for which the survival is 80% (inactive).

For `COc1ccc(CCC(=O)N2CCc3c([nH]c4ccccc34)C2c2ccc(F)cc2)cc1` (configuration not stated), the survival was 83% (inactive).

Take `COc1ccc(N2CCN(C(=O)Cn3c(-c4cccs4)cc4ccccc43)CC2)cc1`: the survival is 80% (inactive).

Turning to `COc1ccc(CN(CCC(c2ccc3c(c2)OCO3)c2ccccc2OC)C(C)=O)cc1` (configuration not stated), the survival is 19% (active).

Consider `CCOC(=O)c1c(NC(=O)CSc2cn(CCNC(=O)c3ccccc3OC)c3ccccc23)sc2c1CCC2`, for which the survival was 141% (inactive).

As for `O=C(CSc1nc2c(oc3ccccc32)c(=O)n1-c1ccccc1)Nc1ccccc1F`, the survival was 66% (inactive).

Take `Cc1nc2ccccc2c2nc(N)nn12`: the survival was 85% (inactive).

Consider `CC(C)NC(=O)CCC(=O)N1Cc2ccccc2Oc2ncccc21`, for which the survival is 0% (active).

On to `O=C1Nc2ccccc2Oc2cc(Oc3cccc(Cl)c3)ccc21`, for which the survival was 46% (inactive).

As to `Cc1ccc(C)c(N2CCN(CCCNC(=O)c3cnn(-c4ccccc4)c3C3CCN(C(=O)OC(C)(C)C)CC3)CC2)c1`, the survival was 104% (inactive).

On to `Cc1cc(C)cc(NC(=O)CCc2c(C)nc3c(c2C)c(=O)n(C)c(=O)n3C)c1`, for which the survival is 64% (inactive).

For `Cc1ccc(CN2C(=O)C(O)(c3c(C)[nH]c4ccccc34)c3ccccc32)cc1` (configuration not stated), the survival is 101% (inactive).

Regarding `COC(=O)c1cc2oc3ccccc3c2n1Cc1ccc(Cl)cc1`, the survival was 76% (inactive).

In the case of `Cc1cccc(C)c1NC(=O)CN(Cc1ccc(Br)cc1)S(=O)(=O)c1ccccc1`, the survival is 60% (inactive).

Regarding `Cc1ccc(S(=O)(=O)N2CCc3cc(C(=O)Nc4ccc(C)c(C)c4)ccc32)cc1`, the survival is 60% (inactive).

`Cc1nn2c(=O)cc(COc3ccc(/C=C(\C#N)C(=O)Nc4ccccc4)cc3Cl)nc2s1`: the survival was 49% (active).

With `Cc1ccc(Cc2c(C)nc3nc(SCC(=O)NC4CCC(C)CC4)nn3c2C)cc1` (configuration not stated), the survival was 131% (inactive).

In the case of `Cc1ccc(C2=NC(c3ccccc3)=Nc3ccc(Cl)cc3N2)cc1`, the survival is 89% (inactive).

Consider `O=C1C2(Cc3ccccc3)CN3CN(C2)CC1(Cc1ccccc1)C3`, for which the survival was 75% (inactive).

With `CNC(=O)C1CCC(Cn2c(=O)[nH]c3ccsc3c2=O)CC1` (configuration not stated), the survival is 99% (inactive).

For `COc1ccc(-c2cc(C(=O)Nc3ccc4c(c3)OCO4)no2)cc1OC`, the survival is 65% (inactive).

For the compound `Cc1ccc(C(=O)CSc2nc3cc(C(=O)NC4CCCC4)ccc3c(=O)n2CC2CCCO2)cc1` (configuration not stated), the survival was 101% (inactive).

For `CCc1ccc(-n2c(=O)c3cccnc3n2CC(=O)NCc2ccc(F)cc2)cc1`, the survival is 94% (inactive).

For `COC(=O)c1ccc(NC(=O)CC2C(=O)N(c3ccc(Cl)cc3)C(=O)N2Cc2ccco2)cc1` (configuration not stated), the survival is 37% (active).

For the compound `Cc1cc(C)cc(NC(=O)C(=O)NCC(c2cccnc2)N2CCN(c3ccccc3)CC2)c1` (configuration not stated), the survival is 56% (inactive).

Turning to `Cc1ccc(NC(=O)C2CCCN(c3ncnc4c3nc3n4CCCCC3)C2)cc1F` (configuration not stated), the survival is 92% (inactive).

Turning to `COc1cccc(CN(C(=O)c2oc3ccccc3c2C)C2CCS(=O)(=O)C2)c1` (configuration not stated), the survival is 69% (inactive).

On to `Cc1cc(C)cc(Nc2cc(C(=O)NCCCN(Cc3ccccc3)C(C)C)c3ccccc3n2)c1`, for which the survival is -4% (active).

In the case of `O=C1[C@@H]2CSC(c3ccc(C(F)(F)F)cc3)N2C(=O)N1c1ccccc1` (some centres not stated), the survival is 81% (inactive).

With `Cc1ccc(CNC(=O)CCCN2C(=O)CCn3nc(-c4cn(C)c5ccccc45)cc32)cc1`, the survival is 87% (inactive).

For `CCc1ccc(C2c3c(-c4ccccc4O)n[nH]c3C(=O)N2Cc2ccncc2)cc1` (configuration not stated), the survival is 22% (active).

Regarding `COc1cc(C2CC(=O)Nc3ccc4ccccc4c32)ccc1OC(=O)C(C)C` (configuration not stated), the survival was 67% (inactive).

`O=C(Cc1csc2ccccc12)NCc1ccc(F)cc1`: the survival was 71% (inactive).

As to `CC(C)(C)c1ccc(C(=O)NCC(c2ccco2)S(=O)(=O)c2ccccc2)cc1` (configuration not stated), the survival is 101% (inactive).

`Cc1cccc(N2CCN(CCNC(=O)Nc3ccc(Cl)cc3)CC2)c1C`: the survival is 66% (inactive).

Consider `COc1ccc(-c2noc(COc3cc(C)ccc3C)n2)cc1OC`, for which the survival is -5% (active).

On to `Cc1ccc(CNC(=O)c2ccc3c(c2)CCN3S(=O)(=O)c2ccc(Br)cc2)cc1`, for which the survival is 80% (inactive).

Regarding `CCC(=O)N1CCc2cc(S(=O)(=O)NC(Cc3ccccc3)C(=O)O)ccc21` (configuration not stated), the survival was 25% (active).

As to `Cc1ccccc1C(=O)Nc1sc2c(c1C(=O)NCc1ccco1)CCC(C(C)(C)C)C2` (configuration not stated), the survival is 109% (inactive).

`Cc1ccc(C)c(N2CCN(CCCNC(=O)Nc3ccc(Cl)cc3)CC2)c1`: the survival was -5% (active).

Regarding `Cc1ccc(Cn2cccc2C2=NC(C)(C)CO2)cc1`, the survival was 45% (active).

For `Cc1cc(C)c(S(=O)(=O)Nc2ccc3oc(C)c(C(=O)OC(C)C)c3c2)cc1C`, the survival is 48% (active).

`O=C(Nc1cccc(C(F)(F)F)c1)c1ccc2snnc2c1`: the survival was 111% (inactive).

Take `CCN(CCCNC(=O)c1cc2c(=O)n(C)c3ccccc3c2s1)c1ccccc1`: the survival was 57% (inactive).

`CCOC(=O)c1ccc(NC(=O)CCc2c(C)nc3c(c(C)nn3C(C)(C)C)c2C)cc1`: the survival is 55% (active).

On to `Cc1ccc(-c2ccc(=O)n(CC(=O)Nc3ccc(C)cc3Cl)n2)cc1`, for which the survival is 50% (inactive).
